Test results reported in the supplement of paper PMC6555819.

Assays:
Assay in all cases: PBM binding z-score (relative to random genomic background probes); higher = stronger binding; sequences stand for … in GC…GCGATTGACAGCGTAGAATGAAGG
[1] = test system: PPARg:RXRa DBDmut IVT, anti-RXR (DBD mutation: RXRa K156A/R161A, NR concentration 270 nM, RXRa partner concentration 90 nM)
Method in brief: (§1)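 Ligand-free nuclear receptor dimers were bound for 1 h to custom Agilent 4×180K protein-binding microarrays. Detection used antibodies against each partner (one per run). Binding z-scores rest on regression-normalized fluorescence, with random background probes as the reference.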

[2] = test system: PPARg:RXRa IVT, anti-PPARg (NR concentration 270 nM, RXRa partner concentration 90 nM)
Method in brief: as §1

[3] = test system: PPARg DBDmut:RXRa IVT, anti-PPARg (DBD mutation: PPARg1 K132A/R137A, NR concentration 270 nM, RXRa partner concentration 90 nM)
Method in brief: as §1

[4] = test system: PPARg DBDmut IVT, anti-PPARg (DBD mutation: PPARg1 K132A/R137A, NR concentration 270 nM)
Method in brief: as §1

[5] = test system: PPARg homodimer (NR concentration 180 nM)
Method in brief: as §1

[6] = test system: PXR:RXRa (NR concentration 270 nM, RXRa partner concentration 90 nM)
Method in brief: as §1

[7] = test system: PXR homodimer (NR concentration 270 nM)
Method in brief: as §1

[8] = test system: RARa:RXR (NR concentration 270 nM, RXRa partner concentration 90 nM)
Method in brief: as §1

[9] = test system: RARa homodimer (NR concentration 270 nM)
Method in brief: as §1

[10] = test system: RARb:RXRa (NR concentration 270 nM, RXRa partner concentration 90 nM)
Method in brief: as §1

[11] = test system: RARb homodimer (NR concentration 270 nM)
Method in brief: as §1

[12] = test system: RARg:RXRa (NR concentration 270 nM, RXRa partner concentration 90 nM)
Method in brief: as §1

[13] = test system: RARg homodimer (NR concentration 270 nM)
Method in brief: as §1

[14] = test system: RXRa DBDmut IVT, anti-RXR (DBD mutation: RXRa K156A/R161A, NR concentration 90 nM)
Method in brief: as §1

[15] = test system: RXRa homodimer (NR concentration 180 nM)
Method in brief: as §1

[16] = test system: THRa:RXRa (NR concentration 90 nM, RXRa partner concentration 90 nM)
Method in brief: as §1

[17] = test system: THRa homodimer (NR concentration 90 nM)
Method in brief: as §1

[18] = test system: VDR homodimer (NR concentration 270 nM)
Method in brief: as §1

Sequence | PBM binding z-score [1] | PBM binding z-score [2] | PBM binding z-score [3] | PBM binding z-score [4] | PBM binding z-score [5] | PBM binding z-score [6] | PBM binding z-score [7] | PBM binding z-score [8] | PBM binding z-score [9] | PBM binding z-score [10] | PBM binding z-score [11] | PBM binding z-score [12] | PBM binding z-score [13] | PBM binding z-score [14] | PBM binding z-score [15] | PBM binding z-score [16] | PBM binding z-score [17] | PBM binding z-score [18]
CGTCCAAGGTGAAGGTCAGTGAAAGAGACTCGAA | 1.92 | 2.94 | -0.298 | -0.465 | 0.911 | 1.43 | -0.222 | 2.11 | 0.387 | 3.93 | 3.4 | 3.39 | 3.88 | 0.585 | 2.36 | 2.71 | 0.956 | 0.389
CGTCCAAGGACAAAGGTCAGTGAAGAGATGACGG | 0.675 | 2.78 | -0.53 | -0.214 | 2.27 | 3.18 | 0.71 | 3.79 | 1.02 | 4.56 | 4.61 | 5.3 | 4.95 | 1.31 | 4.03 | 4 | 1.15 | 0.88
AGTTAAAGTTCACTAGGTAACGTAAGATTCAGCT | 2.6 | 4.69 | 1.44 | 1.19 | 2.19 | 3.54 | 2.11 | 2.66 | 1.6 | 4.51 | 3.53 | 4.38 | 4.95 | 3.86 | 3.07 | 1.92 | 0.252 | 3.22
ATCGAAAGGTCGAGGTGCGTATAGAGAAAGGGAA | -0.194 | 1.03 | 0.819 | 0.0547 | 1.09 | 2.33 | 0.0206 | 3.2 | 0.4 | 3.98 | 2.47 | 4.3 | 4.33 | 0.96 | 4.37 | 1.77 | -0.562 | 0.304
TCTAGTTGTTCACGGAGGTCACACACGACGGGTA | 1.73 | 2.51 | 0.302 | 1.32 | 2.67 | 4.27 | 1.07 | 4.45 | 1.31 | 3.37 | 4.05 | 3.97 | 3.7 | 1.18 | 4.36 | 3.39 | 2.47 | 3.06
CAAACTAGGTCAAGGGTCAAAGTCGAGCCAACCA | 8.5 | 9.08 | 6.09 | 4.1 | 5.23 | 5.66 | 0.825 | 7.15 | 1.84 | 5.38 | 4.7 | 7.41 | 6.13 | 2.47 | 8.6 | 4.36 | 1.45 | 3.15
GCTAGTTGGTCAGTAAAACGTCACACACCGGTCG | 0.256 | 0.168 | 0.0879 | -0.472 | -0.368 | -0.432 | -0.66 | -0.372 | -0.12 | 0.305 | 0.309 | -0.139 | 0.216 | -0.207 | -0.264 | -0.444 | -0.619 | -0.255
TCATATAGGTATACAGGTGAAAGTCCGTAAGTTA | 2.8 | 2.54 | 0.449 | 1.54 | 1.33 | 0.873 | 0.816 | 1.03 | 1.2 | 0.603 | 0.863 | 0.487 | 0.35 | 1.58 | 1.14 | 0.729 | 0.585 | 0.541
CCGACTGGGGCAAAGGTTACCTTACTCAGTACGA | 5 | 5.64 | 0.278 | -0.11 | 1.61 | 2.22 | -0.485 | 3.41 | -0.487 | 2.19 | 2.02 | 3.15 | 1.62 | 0.0718 | 3.54 | 2.12 | 0.802 | -0.495
CCTAGCAGGCCAGAGTCACTCAAGCATTTCGCTT | 0.697 | -0.158 | -1.34 | -1.29 | 0.134 | -0.712 | -0.709 | -0.507 | -0.47 | -0.0457 | -0.596 | -0.447 | -0.706 | -0.204 | -0.442 | -0.569 | -0.769 | -0.726
ACACACAGGTGATGAAGGTAACTCAGGCTATCAT | 0.704 | 1.02 | 0.73 | 0.679 | 0.0611 | -0.0363 | 0.251 | 0.28 | 0.957 | 0.355 | 0.43 | 0.435 | 0.664 | 0.355 | 0.276 | 1.06 | 0.194 | 0.17
CCTTACGGGTCACTCCAGGATATAGCATCGGAGT | 2.53 | 2.97 | 0.582 | -0.0388 | 1.51 | 3.13 | 0.912 | 2.84 | 0.759 | 3.4 | 2.33 | 4.02 | 3.98 | 1.43 | 4.06 | 4.39 | 0.217 | 1.23
TAGCCTAGGTCATGGGCCAGTCTACCACGCGAAC | 1.64 | 3.21 | 0.44 | 0.137 | 1.7 | 1.48 | -0.884 | 2.52 | -0.257 | 3.74 | 2.8 | 4.32 | 4.43 | -0.0274 | 3.69 | 2.93 | 1.09 | 0.0195
TCTAGTTGGTCACGGAGGTTACACACGACGGGTA | 2.33 | 2.95 | 0.625 | 0.671 | 1.64 | 1.53 | 0.58 | 1.77 | 0.623 | 2.42 | 2.39 | 2.29 | 2.43 | 0.609 | 2.16 | 1.71 | 0.725 | 0.629
ACTTACGGGTCACCGAGGTTATAGCACGCGTATA | 4.12 | 5.23 | 2.17 | 1.98 | 3.07 | 5.54 | 3.25 | 6.06 | 1.56 | 4.67 | 4.01 | 6.34 | 5.96 | 2.78 | 7.33 | 4.24 | 1.45 | 4.59
CGTCAAGGTTCAAGGTAACGTAACAGAAAGCAGC | -0.0787 | 0.903 | -0.883 | -0.847 | 1.12 | 1.87 | 0.422 | 2.3 | -0.0336 | 3.24 | 1.73 | 3.11 | 2.71 | 4.1 | 3.11 | 2.61 | 1.01 | 3.6
